Source: PubChem BioAssay (National Center for Advancing Translational Sciences (NCATS))
Only some compounds are listed: those with a hit (about 8% of all), similar ones and a draw of the others.
FBPA coupling cs: counter-screen for Giardia aldolase inhibitors: coupling enzyme system. actives 0.67% (n = 290,000). activity change, negative = inhibition, % at 58.2 µM, hits read low. coupling enzyme system counterscreen, AmpLite Red fluorescence; in the data active means activity change below about -30%
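First, compound is pin-transferred into glyceraldehyde-3-phosphate coupling-enzyme reagent at 57.5 uM final and held 10 min at RT. Next, substrate, coupling system and AmpLite Red are added. After 20 min RT, fluorescence (525/598 nm) is read.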
ELG1 DNA repair: inhibitors of ELG1-dependent DNA repair in HEK293T cells; Potency, µM (titrated, usually from 46.1 µM), usual class: inhibitors; AID 504467; HEK293T ELG1-luciferase reporter, luminescence, 16 h; DNA damage induced by 5-fluorouridine; actives 2.3% (n = 330,000); further: nearly all actives have a fitted effect of over 55% in size
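Cells (2,000 per well) received 5-fluorouridine plus test compound or DMSO and were incubated 16 hr at 37 °C, 5% CO2. Luciferase activity was read by luminescence 30 min after ONE-Glo addition; signal suppression marked inhibition of damage-induced ELG1 function.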
RORg inh: ROR gamma (mouse) transcription inhibition; P51450; Drosophila S2 Gal4-RORgamma UAS-luciferase reporter, 20 h; Potency, µM (titrated, usually from 53.6 µM), hits mostly inhibitors; actives 5.4% (n = 310,000); AID 2551; further: nearly all actives have a fitted effect of over 60% in size
Target sequence (P51450 whole entry, looked up, the tested form may be a part): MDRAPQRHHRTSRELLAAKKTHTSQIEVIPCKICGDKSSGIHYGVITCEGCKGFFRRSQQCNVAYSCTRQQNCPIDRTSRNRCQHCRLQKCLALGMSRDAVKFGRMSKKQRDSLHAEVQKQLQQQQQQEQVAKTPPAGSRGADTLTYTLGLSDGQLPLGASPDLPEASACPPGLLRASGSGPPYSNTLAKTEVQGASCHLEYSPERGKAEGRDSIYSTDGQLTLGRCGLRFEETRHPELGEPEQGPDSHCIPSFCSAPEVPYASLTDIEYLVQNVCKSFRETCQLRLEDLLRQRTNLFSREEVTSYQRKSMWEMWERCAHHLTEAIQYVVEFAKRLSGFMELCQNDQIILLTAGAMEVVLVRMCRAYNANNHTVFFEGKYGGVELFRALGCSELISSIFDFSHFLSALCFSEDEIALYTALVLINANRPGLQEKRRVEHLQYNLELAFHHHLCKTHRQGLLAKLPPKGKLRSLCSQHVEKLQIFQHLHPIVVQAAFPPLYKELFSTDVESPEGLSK
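Schneider cells (Drosophila), stable Gal4 DBD–ROR gamma + UAS-luc; 1 hr cmpd preincubation; Cu2+ induction 700 uM final; 20 hr ambient; luminescence.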
TSHR antagonist: blocks TSH signaling through the human TSH receptor | P16473 | TSHR-expressing cells, TSH-stimulated cAMP HTRF, 2 h; hits give low values | activity change, negative = inhibition, % at 11.5 µM | actives 0.2% (n = 330,000) | AID 504810;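 active means activity change below a set negative limit, meaning inhibition stronger than a set level, cut at about -70% in these data; inconclusive means activity change between two set negative limits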
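TSHR-expressing cells, 200/well, pre-treated with compound, then stimulated with EC80 TSH (4nM final) for 2 hours at 37 deg C. cAMP measured by competitive HTRF: anti-cAMP cryptate antibody in lysis buffer plus cAMP-d2, read after 30 minutes at room temperature.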
Gal4-VP16 FLuc: Gal4-VP16 reporter inhibition counter-screen; Drosophila S2 Gal4-VP16 UAS-luciferase, luminescence, 20 h; actives 3.5% (n = 310,000); Potency, µM (doses to about 53.6 µM), usual class: inhibitors;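 further: Gal4-VP16 expression switched on by copper sulfate through the metallothionein promoter; nearly all actives have a fitted effect of over 50% in size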
A number is an active result. Unless noted, the call rests on the fitted dose curve; in most records, active means well fitted curve in the direction sought with a large enough effect; inconclusive means small, poorly fitted or top-dose-only effect, or another doubt; inactive means no such curve, though single readings can be large; an effect the other way counts as inactive or inconclusive.

How did COc1ccc(C(=O)Nc2cc(C(C)=O)c(C)oc2=O)cc1 do in these assays?
FBPA coupling cs: inactive; ELG1 DNA repair: inconclusive; RORg inh: 11µM; TSHR antagonist: inactive; Gal4-VP16 FLuc: inconclusive

How did Cn1c(N=Nc2ccccc2)nc2ccccc21 do in these assays?
FBPA coupling cs: inactive; ELG1 DNA repair: inconclusive; RORg inh: 0.708µM; TSHR antagonist: inactive; Gal4-VP16 FLuc: 1.26µM

How did O=C(c1csnn1)N1CCC2(CCCN(c3ncccn3)C2)CC1 do in these assays?
FBPA coupling cs: inactive; RORg inh: inactive; Gal4-VP16 FLuc: inactive

How did C/C(=N\O)c1noc(C)c1C(=O)Nc1nccs1 do in these assays?
ELG1 DNA repair: inactive; RORg inh: inactive; TSHR antagonist: inactive; Gal4-VP16 FLuc: inactive

How did COc1ccc(-c2nc3c4ccccc4ccn3c2CN2CCCCC2)cc1OC do in these assays?
FBPA coupling cs: inactive; ELG1 DNA repair: inactive; RORg inh: inconclusive; TSHR antagonist: inactive; Gal4-VP16 FLuc: inactive

How did NS(=O)(=O)c1ccc(NCc2ccccc2OCc2ccc(F)cc2)cc1 do in these assays?
FBPA coupling cs: inactive; ELG1 DNA repair: inconclusive; RORg inh: inconclusive; TSHR antagonist: inactive; Gal4-VP16 FLuc: inactive

What do the screens show for `CS(=O)(=O)N1CCC2(CC1)CN(c1ccc(-c3ccccc3)cc1)C2`?
FBPA coupling cs: inactive; RORg inh: inactive; Gal4-VP16 FLuc: inactive

What do the screens show for `O=C(NCCc1ccccc1)c1ccc2c(c1)OCCO2`?
ELG1 DNA repair: inconclusive; RORg inh: 1.4µM; TSHR antagonist: inactive; Gal4-VP16 FLuc: 1.3µM

How did COC(=O)c1cc(C(=O)Nc2nnc(CC(C)C)s2)cc([N+](=O)[O-])c1 do in these assays?
FBPA coupling cs: inactive; ELG1 DNA repair: inactive; RORg inh: 13µM; TSHR antagonist: inactive; Gal4-VP16 FLuc: 22µM

How did CCOC(=O)C1=C(COC(=O)c2ccc(C)c(S(=O)(=O)N3CCOCC3)c2)NC(=O)NC1C (stereo unspecified) do in these assays?
ELG1 DNA repair: inactive; TSHR antagonist: inactive

Results for NCCCC[C@H]1CNC(=S)N1CC1CCCCC1 ?
FBPA coupling cs: inactive; ELG1 DNA repair: inactive; RORg inh: inactive; TSHR antagonist: inactive; Gal4-VP16 FLuc: inactive

How did COC(=O)[C@]1(C)CCC[C@]2(C)c3ccc(C(C)C)cc3C(=O)CC12 (stereo partly specified) do in these assays?
FBPA coupling cs: inactive; RORg inh: inactive; Gal4-VP16 FLuc: inactive

How did Cc1cc(OCC(=O)NCCc2c[nH]c3ccccc23)c2c(C)cc(=O)oc2c1 do in these assays?
FBPA coupling cs: inactive; ELG1 DNA repair: inconclusive; RORg inh: inactive; TSHR antagonist: inactive; Gal4-VP16 FLuc: inactive

How did CCOC(=O)N1CCN(CC(=O)Nc2ccc([N+](=O)[O-])cc2C(=O)Nc2ccccc2F)CC1 do in these assays?
FBPA coupling cs: inactive; ELG1 DNA repair: 7.3µM; RORg inh: inactive; TSHR antagonist: inactive; Gal4-VP16 FLuc: inactive

How did O=C(CN1CCN(Cc2ccccc2)CC1)Nc1ccc([N+](=O)[O-])cc1C(=O)Nc1ccccc1F do in these assays?
FBPA coupling cs: inactive; ELG1 DNA repair: inconclusive; RORg inh: inactive; TSHR antagonist: inactive; Gal4-VP16 FLuc: inconclusive

How did Cc1ccc(-c2cc(C(=O)N/N=C\c3cnn(C)c3C)c3ccccc3n2)cc1C do in these assays?
FBPA coupling cs: inactive; ELG1 DNA repair: inactive; RORg inh: 11.2µM; TSHR antagonist: inactive; Gal4-VP16 FLuc: inconclusive

Results for CCNC(=S)N(CCc1cccc(C)c1)Cc1cc2cc(OC)c(OC)cc2[nH]c1=O ?
FBPA coupling cs: inactive; ELG1 DNA repair: 8.2µM; RORg inh: inactive; TSHR antagonist: inactive; Gal4-VP16 FLuc: inactive

What do the screens show for `C/C(=N\NC(=O)c1n[nH]c2c1CCC2)c1cccs1`?
FBPA coupling cs: inactive; ELG1 DNA repair: inconclusive; RORg inh: 2.5µM; TSHR antagonist: inactive; Gal4-VP16 FLuc: 3.5µM

Results for Cc1ccccc1NC(=O)c1sc(NC(=O)COc2ccccc2)c(C#N)c1C ?
FBPA coupling cs: inactive; ELG1 DNA repair: 23µM; RORg inh: inactive; TSHR antagonist: inactive; Gal4-VP16 FLuc: inactive

How did CCOC(=O)c1cc(-c2nnc(-c3ccc(Oc4ccccc4)cc3)o2)c(C)nc1C do in these assays?
FBPA coupling cs: inactive; ELG1 DNA repair: 23.1µM; RORg inh: inactive; TSHR antagonist: inactive; Gal4-VP16 FLuc: inactive
